From PubChem BioAssay (EPA / NIEHS)
Activity calls are given as the source filed them. Rule for the calls: active = hit-call score of the fitted dose curve at least 0.9, where 1 is the maximum; inactive = score below 0.9.

Assays:
Conditions in all cases: mRNA level, 48 h; actives raise or lower the signal
[1] = read-out: Insulin-like growth factor-binding protein 1 (IGFBP1), IGFBP1 (gene 3484); experiment: LTEA_HepaRG_IGFBP1: Life Technologies and Expression Analysis (LTEA) Assay for Insulin-like growth factor-binding protein 1 (IGFBP1) using HepaRG (AID 2283508)
Outline: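 Differentiated human HepaRG cells in serum-free induction medium were exposed in duplicate for 48 h to eight concentrations, top 100 uM with half-log dilutions, in 0.5% DMSO. Transcript levels came from qRT-PCR normalised to ACTB, GAPDH and POLR2A, fitted bidirectionally against DMSO.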

[2] = read-out: Interleukin 6 (IL6), IL6 (gene 3569); experiment: LTEA_HepaRG_IL6: Life Technologies and Expression Analysis (LTEA) Assay for Interleukin 6 (IL6) using HepaRG (AID 2283509)
Outline: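 HepaRG cells exposed in duplicate for 48 h to eight half-log concentrations, top 100 uM, in 0.5% DMSO serum-free induction medium. mRNA measured by qRT-PCR, normalized to ACTB, GAPDH and POLR2A. Bidirectional fit versus DMSO.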

[3] = read-out: Interleukin 6 Receptor (IL6R), IL6R (gene 3570); experiment: LTEA_HepaRG_IL6R: Life Technologies and Expression Analysis (LTEA) Assay for Interleukin 6 Receptor (IL6R) using HepaRG (AID 2283510)
Outline: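 Concentration-response in human liver HepaRG cells: eight concentrations from 100 uM downward by half-logs, 48 h exposure, 0.5% DMSO vehicle. IL6R mRNA change measured by qRT-PCR and fitted in both directions relative to vehicle.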

[4] = read-out: Potassium channel subfamily K member 1 (KCNK1), KCNK1 (gene 3775); experiment: LTEA_HepaRG_KCNK1: Life Technologies and Expression Analysis (LTEA) Assay for Potassium channel subfamily K member 1 (KCNK1) using HepaRG (AID 2283511)
Outline: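 Differentiated HepaRG cells, 48 h exposure in serum-free induction medium with 0.5% DMSO; 8 concentrations, half-log from 100 uM, duplicate. KCNK1 mRNA by qRT-PCR, normalized to ACTB, GAPDH, POLR2A; bidirectional fit vs DMSO.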

[5] = read-out: Keratin 19 (KRT19), KRT19 (gene 3880); experiment: LTEA_HepaRG_KRT19: Life Technologies and Expression Analysis (LTEA) Assay for Keratin 19 (KRT19) using HepaRG (AID 2283512)
Outline: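 Differentiated human HepaRG cells, plated 48 h, were exposed in duplicate for 48 h in serum-free induction medium to eight half-log concentrations up to 100 uM in 0.5% DMSO. KRT19 mRNA was quantified by qRT-PCR, normalized to ACTB, GAPDH and POLR2A, and fitted bidirectionally versus DMSO.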

[6] = read-out: JUN Transcription Factor, JUN (gene 3725); experiment: LTEA_HepaRG_JUN: Life Technologies and Expression Analysis (LTEA) Assay for JUN Transcription Factor using HepaRG (AID 2283513)
Outline: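 Human HepaRG liver cells receive test chemicals in 0.5% DMSO for 48 h across an eight-point range topping at 100 uM. Expression changes in JUN are scored in both directions against the DMSO vehicle.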

[7] = read-out: Lipase C (LIPC), LIPC (gene 3990); experiment: LTEA_HepaRG_LIPC: Life Technologies and Expression Analysis (LTEA) Assay for Lipase C (LIPC) using HepaRG (AID 2283514)
Outline: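 HepaRG cells, 48 h after plating, treated in duplicate for 48 h in serum-free induction medium over 8 half-log concentrations from 100 uM, 0.5% DMSO. LIPC mRNA by TaqMan qRT-PCR normalized to ACTB/GAPDH/POLR2A; bidirectional fit versus DMSO.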

[8] = read-out: Lipoprotein lipase (LPL), LPL (gene 4023); experiment: LTEA_HepaRG_LPL: Life Technologies and Expression Analysis (LTEA) Assay for Lipoprotein lipase (LPL) using HepaRG (AID 2283515)
Outline: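 Differentiated HepaRG cells, plated 48 h, then exposed 48 h in serum-free induction medium to 8 concentrations (top 100 uM, half-log steps) in 0.5% DMSO, duplicate. LPL mRNA measured by qRT-PCR, normalized to ACTB, GAPDH and POLR2A.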

[9] = read-out: MicroRNA 122 (MIR122), gene 406906; experiment: LTEA_HepaRG_MIR122: Life Technologies and Expression Analysis (LTEA) Assay for MicroRNA 122 (MIR122) using HepaRG (AID 2283516); note: the transcript read is the microRNA miR-122
Outline: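 HepaRG, 48 h exposure, 8-pt half-log from 100 uM, 0.5% DMSO; TaqMan qRT-PCR; bidirectional fit vs DMSO.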

[10] = read-out: matrix metalloproteinase-10 (MMP10), MMP10 (gene 4319); experiment: LTEA_HepaRG_MMP10: Life Technologies and Expression Analysis (LTEA) Assay for matrix metalloproteinase-10 (MMP10) using HepaRG (AID 2283517)
Outline: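 Differentiated HepaRG cells in serum-free induction medium exposed 48 h in duplicate to 8-point half-log series up to 100 uM in 0.5% DMSO. mRNA quantified by qRT-PCR, normalised to ACTB, GAPDH, POLR2A; bidirectional fit versus DMSO.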

MYC, MYC (gene 4609) = experiment: LTEA_HepaRG_MYC: Life Technologies and Expression Analysis (LTEA) Assay for MYC using HepaRG (AID 2283518)
Outline: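 Differentiated human HepaRG cells, plated 48 h then switched to serum-free induction medium, were exposed in duplicate for 48 h to 8-point half-log series up to 100 uM in 0.5% DMSO. MYC mRNA measured by qRT-PCR, normalized to ACTB/GAPDH/POLR2A.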

[11] = read-out: matrix metalloproteinase-3 (MMP3), MMP3 (gene 4314); experiment: LTEA_HepaRG_MMP3: Life Technologies and Expression Analysis (LTEA) Assay for matrix metalloproteinase-3 (MMP3) using HepaRG (AID 2283519)
Outline: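 HepaRG cells (~100,000/well) in serum-free induction medium were dosed in duplicate for 48 h with an 8-point half-log series from 100 uM, 0.5% DMSO. MMP3 mRNA was quantified by Fluidigm TaqMan qRT-PCR, normalized to three housekeeping genes.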

[12] = read-out: Paternally Expressed 10 (PEG10), PEG10 (gene 23089); experiment: LTEA_HepaRG_PEG10: Life Technologies and Expression Analysis (LTEA) Assay for Paternally Expressed 10 (PEG10) using HepaRG (AID 2283520)
Outline: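 Chemicals tested on HepaRG cells for 48 h, highest concentration 100 uM. PEG10 expression assessed by qRT-PCR relative to DMSO control.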

[13] = read-out: Nuclear factor NF-kappa-B p105 subunit (Homo sapiens) (UniProt P19838); experiment: LTEA_HepaRG_NFKB1: Life Technologies and Expression Analysis (LTEA) Assay for Nuclear Factor Kappa B Subunit 1 (NFKB1) using HepaRG (AID 2283521);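 note: TaqMan qRT-PCR transcript normalised to ACTB GAPDH and POLR2A housekeeping genes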
Outline: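 Differentiated human HepaRG cells were exposed for 48 h in serum-free induction medium to eight concentrations (top 100 uM, half-log steps, 0.5% DMSO), in duplicate. NFKB1 mRNA was measured by TaqMan qRT-PCR, normalized to ACTB/GAPDH/POLR2A, and fitted bidirectionally against DMSO.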

[14] = read-out: Protein phosphatase 2A (PPP2R4), PTPA (gene 5524); experiment: LTEA_HepaRG_PPP2R4: Life Technologies and Expression Analysis (LTEA) Assay for Protein phosphatase 2A (PPP2R4) using HepaRG (AID 2283522)
Outline: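 Gene-expression endpoint in HepaRG hepatic cells: 48 h treatment across eight half-log concentrations up to 100 uM in 0.5% DMSO. PPP2R4 mRNA by qRT-PCR, normalized to three endogenous control genes.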

[15] = read-out: Phosphatase and tensin (PTEN), PTEN (gene 5728); experiment: LTEA_HepaRG_PTEN: Life Technologies and Expression Analysis (LTEA) Assay for Phosphatase and tensin (PTEN) using HepaRG (AID 2283523)
Outline: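 HepaRG cells, 48 h after plating, exposed in duplicate for 48 h in serum-free induction medium to 8 half-log concentrations up to 100 uM (0.5% DMSO). PTEN mRNA by qRT-PCR, normalized to ACTB, GAPDH, POLR2A; bidirectional fit versus DMSO.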

[16] = read-out: solute carrier (SLC22A1), SLC22A1 (gene 6580); experiment: LTEA_HepaRG_SLC22A1: Life Technologies and Expression Analysis (LTEA) Assay for solute carrier (SLC22A1) using HepaRG (AID 2283524)
Outline: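 Differentiated human HepaRG cells in serum-free induction medium, exposed 48 h in duplicate to 8-point half-log series from 100 µM top in 0.5% DMSO. SLC22A1 mRNA by TaqMan qRT-PCR normalized to ACTB, GAPDH, POLR2A; bidirectional fit versus DMSO.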

[17] = read-out: Pyruvate Dehydrogenase Kinase 4 (PDK4), PDK4 (gene 5166); experiment: LTEA_HepaRG_PDK4: Life Technologies and Expression Analysis (LTEA) Assay for Pyruvate Dehydrogenase Kinase 4 (PDK4) using HepaRG (AID 2283525)
Outline: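 HepaRG cells plated 48 h, then switched to serum-free induction medium and exposed in duplicate for 48 h to 8 half-log concentrations from 100 uM in 0.5% DMSO. PDK4 mRNA measured by qRT-PCR, normalized to ACTB, GAPDH and POLR2A; bidirectional fit versus DMSO.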

[18] = read-out: NAD(P)H dehydrogenase [quinone] 1 (NQO1), NQO1 (gene 1728); experiment: LTEA_HepaRG_NQO1: Life Technologies and Expression Analysis (LTEA) Assay for NAD(P)H dehydrogenase [quinone] 1 (NQO1) using HepaRG (AID 2283526)
Outline: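 Human HepaRG hepatic cells received chemicals for 48 h in serum-free induction medium with 0.5% DMSO, up to 100 uM. Expression was assessed by TaqMan qRT-PCR against housekeeping controls and fitted bidirectionally against DMSO.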

[19] = read-out: Nuclear factor erythroid 2-related factor 2 (Homo sapiens) (UniProt Q16236); experiment: LTEA_HepaRG_NFE2L2: Life Technologies and Expression Analysis (LTEA) Assay for Nuclear factor erythroid 2-related factor 2 (NFE2L2) Transcription Factor using HepaRG (AID 2283527);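 note: TaqMan qRT-PCR transcript level normalised to ACTB GAPDH and POLR2A housekeeping genes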
Outline: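 Differentiated human HepaRG cells, serum-free induction medium, exposed 48 h in duplicate to eight half-log concentrations up to 100 uM in 0.5% DMSO. NFE2L2 mRNA by Fluidigm TaqMan qRT-PCR, normalised to ACTB, GAPDH, POLR2A; bidirectional change versus DMSO.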

Measured: outcome

Sequence of Nuclear factor NF-kappa-B p105 subunit (Homo sapiens) (P19838 whole entry, looked up): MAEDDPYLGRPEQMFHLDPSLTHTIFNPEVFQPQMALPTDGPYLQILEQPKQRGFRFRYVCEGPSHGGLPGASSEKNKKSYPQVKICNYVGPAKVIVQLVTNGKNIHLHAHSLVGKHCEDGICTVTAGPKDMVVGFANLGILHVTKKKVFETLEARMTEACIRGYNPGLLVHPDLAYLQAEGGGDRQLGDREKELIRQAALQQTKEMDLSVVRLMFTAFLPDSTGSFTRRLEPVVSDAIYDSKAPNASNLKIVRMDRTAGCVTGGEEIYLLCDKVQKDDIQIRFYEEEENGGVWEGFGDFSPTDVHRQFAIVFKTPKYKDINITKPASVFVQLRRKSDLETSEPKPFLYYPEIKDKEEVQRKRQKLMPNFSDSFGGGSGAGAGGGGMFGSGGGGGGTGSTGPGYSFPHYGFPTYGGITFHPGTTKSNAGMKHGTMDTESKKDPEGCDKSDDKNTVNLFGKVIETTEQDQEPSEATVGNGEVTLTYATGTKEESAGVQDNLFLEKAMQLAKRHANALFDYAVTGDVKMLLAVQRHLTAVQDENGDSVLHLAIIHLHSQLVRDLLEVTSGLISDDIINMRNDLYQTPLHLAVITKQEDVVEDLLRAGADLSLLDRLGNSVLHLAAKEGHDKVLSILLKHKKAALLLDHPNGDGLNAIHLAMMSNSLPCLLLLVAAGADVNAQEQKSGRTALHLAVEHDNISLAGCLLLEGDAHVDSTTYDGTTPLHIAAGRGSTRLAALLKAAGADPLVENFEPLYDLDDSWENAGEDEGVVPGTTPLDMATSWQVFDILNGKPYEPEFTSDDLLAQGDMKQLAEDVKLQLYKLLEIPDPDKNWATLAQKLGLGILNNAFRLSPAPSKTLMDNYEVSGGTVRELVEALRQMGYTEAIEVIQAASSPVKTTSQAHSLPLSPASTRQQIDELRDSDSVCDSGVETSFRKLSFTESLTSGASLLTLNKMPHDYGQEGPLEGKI
Sequence of Nuclear factor erythroid 2-related factor 2 (Homo sapiens) (Q16236 whole entry, looked up): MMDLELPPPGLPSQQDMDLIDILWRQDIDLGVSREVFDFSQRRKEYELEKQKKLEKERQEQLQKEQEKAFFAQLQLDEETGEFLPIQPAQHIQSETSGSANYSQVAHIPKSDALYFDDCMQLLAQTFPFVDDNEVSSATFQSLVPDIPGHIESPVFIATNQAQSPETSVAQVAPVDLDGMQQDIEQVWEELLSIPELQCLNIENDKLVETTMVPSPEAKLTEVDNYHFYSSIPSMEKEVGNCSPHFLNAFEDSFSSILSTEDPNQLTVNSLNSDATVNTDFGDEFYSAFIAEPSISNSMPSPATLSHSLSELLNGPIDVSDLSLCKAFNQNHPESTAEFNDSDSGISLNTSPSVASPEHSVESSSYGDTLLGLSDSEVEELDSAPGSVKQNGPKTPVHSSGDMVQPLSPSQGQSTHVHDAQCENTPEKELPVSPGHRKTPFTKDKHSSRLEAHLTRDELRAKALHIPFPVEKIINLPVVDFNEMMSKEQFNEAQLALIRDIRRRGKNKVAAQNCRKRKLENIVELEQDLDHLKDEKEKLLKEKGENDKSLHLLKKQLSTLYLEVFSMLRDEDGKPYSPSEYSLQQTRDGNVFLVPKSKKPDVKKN

CCCCCCCCOC(=O)c1ccccc1C(=O)OCCCCCCCC
inactive: all assays above

C1CC2OC2CC1C1CO1 (configuration not stated)
not listed: [19]
inactive: all other assays above

c1ccc(-c2ccccc2)cc1
not listed: [19]
inactive: all other assays above

Cc1ccccc1O
not listed: [19]
inactive: all other assays above
